Laboratory results as given in PubChem BioAssay (Tox21).
Inconclusive results are not listed. Activity calls are given as the source filed them. Unless noted, the call rests on the fitted dose curve.

Assays:
[1] = Nuclear factor erythroid 2-related factor 2/antioxidant responsive element (Nrf2/ARE) small molecule agonists: qHTS cell viability counter screen in human keratinocytes (AID 1919968; active means well fitted curve in the direction sought with a large enough effect in the repeat runs; an effect the other way counts as inactive or inconclusive; further: nearly all actives have a fitted effect of over 55% in size)
Outline: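 Fluorescence read-out from CellTiter-Fluor after 1 h at 37 C. Wells held HaCaT-derived ARE-luciferase reporter cells (1,500/well) treated 23 h with DMSO-dissolved compounds. Run in the same wells as the luciferase agonist read.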

[2] = Nuclear factor erythroid 2-related factor 2/antioxidant responsive element (Nrf2/ARE) small molecule agonists: luciferase reporter gene qHTS assay in human keratinocytes (AID 1919969); further: nearly all actives have a fitted effect of over 35% in size
[3] = target: Gonadotropin-releasing hormone receptor (Homo sapiens) (UniProt P30968); assay: Human gonadotropin-releasing hormone receptor (GnRHR) small molecule agonists, calcium flux assay in GnRHR-HEK293 cells (AID 1920063); further: nearly all actives have a fitted effect of over 35% in size
Outline: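 Calcium-dye fluorescence, Ex/Em=480/540, recorded every 1 sec over 3 min after compound addition to GnRHR-HEK293 cells. Cells had been seeded 18 hours earlier and dye-loaded for 1 hour at 37 C. Fifteen concentrations, triplicates.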

[4] = target: KiSS-1 receptor (Homo sapiens) (UniProt Q969F8); assay: Human kisspeptin (KISS1R) small molecule agonists, calcium flux assay in KISS1R-HEK293 cells (AID 1920064; active means well fitted curve in the direction sought with a large enough effect in the repeat runs; an effect the other way counts as inactive or inconclusive)
Outline: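 Calcium flux read-out: kinetic fluorescence at Ex/Em=480/540, 1 s intervals over 3 min, after pin-tool compound addition to dye-loaded KISS1R-HEK293 cells. Fifteen concentrations, triplicates.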

[5] = G protein-coupled receptor (GPCR) small molecule agonists, calcium flux assay: HEK293 wild type cell line counter screen (AID 1920065)
Outline: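 Agonist mode; 18 h seeding at 37 C, 1 h dye load at 37 C; compounds pinned from DMSO, ATP as positive control; kinetic fluorescence 480/540 nm, 3 min, 1 s reads; 15 concentrations, triplicate.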

[6] = p53 small molecule agonists, cell-based qHTS assay with human liver microsomes (AID 1963577)
Outline: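 Compounds act here after metabolic activation: human liver microsomes and NADPH, both at 0.5 mg/mL final, were co-added to p53RE-bla cells. Incubation ran 16 h at 37 C, followed by LiveBLAzer detection.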

[7] = p53 small molecule agonists, cell-based qHTS assay with rat liver microsomes (AID 1963578)
Outline: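 Read-out is beta-lactamase reporter fluorescence (LiveBLAzer, 2 h, room temperature, dark) in p53RE-bla cells treated 16 h at 37 C with compound, rat liver microsomes and NADPH, both 0.5 mg/mL final.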

[8] = p53 small molecule agonists, cell-based qHTS assay with human liver microsomes: qHTS cell viability counter screen (AID 1963579); further: nearly all actives have a fitted effect of over 45% in size
Outline: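 Cells carrying the p53 response-element beta-lactamase reporter are treated for 16 h at 37 C with test compounds in the presence of human liver microsomes and NADPH (both 0.5 mg/mL final); ATP-based CellTiter-Glo luminescence then reports viability.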

[9] = p53 small molecule agonists, cell-based qHTS assay: qHTS cell viability counter screen (AID 1963581); further: nearly all actives have a fitted effect of over 45% in size
Outline: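 Cytotoxicity read-out: ATP-based luminescence (CellTiter-Glo, 30 min RT) measured in the same wells as the p53 reporter assay, HCT-116 p53RE-bla cells, 16 h compound exposure at 37 C.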

[10] = p53 small molecule agonists, cell-based qHTS assay (AID 1963582; active means well fitted activation curve with a large enough effect in the signal ratio in the repeat runs, not every such curve was filed as active; the % refers to the signal ratio)
Outline: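 Fluorescence intensity read-out of a beta-lactamase reporter under a p53 response element. Cells were exposed to DMSO-dissolved compounds for 16 h at 37 C, then developed with FRET substrate for 2 h at RT.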

[11] = target: 5-hydroxytryptamine receptor 2A (Homo sapiens) (UniProt P28223); assay: 5-hydroxytryptamine receptor 2A (HTR2A) small molecule antagonists, cell-based qHTS assay (AID 1963586); further: nearly all actives have a fitted effect of over 45% in size
Outline: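 CHO cells stably expressing human HTR2A were plated for 18 h at 37 C, then loaded with calcium dye for 1 h. Compounds were preincubated 5 min at room temperature before DOI (4 nM solution) was added. Kinetic fluorescence was read for 3 min.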

[12] = target: 5-hydroxytryptamine receptor 2A (Homo sapiens) (UniProt P28223); assay: 5-hydroxytryptamine receptor 2A (HTR2A) small molecule agonists, cell-based qHTS assay (AID 1963587); further: nearly all actives have a fitted effect of over 30% in size
Outline: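 HTR2A-CHO cells, plated 18 h at 37 C/5% CO2, dye-loaded 1 h at 37 C; compounds in DMSO added by pin tool (agonist mode). Intracellular calcium flux read as kinetic fluorescence on FDSS over 2 min at 1 s intervals.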

[13] = target: Muscarinic acetylcholine receptor M1 (Homo sapiens) (UniProt P11229); assay: Cholinergic receptor muscarinic 1 (CHRM1) small molecule antagonists, cell-based qHTS assay (AID 1963588); further: nearly all actives have a fitted effect of over 40% in size
Outline: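 Compounds were tested at 15 concentrations in three independent runs. Dye-loaded CHRM1-CHO cells were exposed 5 min at room temperature before stimulation by acetylcholine added at 50nM. Intracellular calcium was read kinetically on FDSS for 3 min.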

[14] = target: Muscarinic acetylcholine receptor M1 (Homo sapiens) (UniProt P11229); assay: Cholinergic receptor muscarinic 1 (CHRM1) small molecule agonists, cell-based qHTS assay (AID 1963589); further: nearly all actives have a fitted effect of over 35% in size
Outline: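 Calcium flux read-out: kinetic fluorescence at 1 sec intervals after pin-tool compound addition to dye-loaded CHRM1-CHO cells (human M1). Agonist mode; 15 concentrations tested in triplicate independent runs.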

[15] = cAMP Responsive Elements (CRE) small molecule agonists, cell-based qHTS assay (AID 1963590)
Outline: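 Beta-lactamase reporter readout: LiveBLAzer B/G FRET substrate, 2 h at room temperature, added after 3 h compound treatment of CRE-bla HEK 293T cells at 37 C/5% CO2.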

[16] = cAMP Responsive Elements (CRE) small molecule antagonists, cell-based qHTS assay (AID 1963591; active means well fitted inhibition curve with a large enough effect in the signal ratio in the repeat runs, not every such curve was filed as active; the % refers to the signal ratio)
Outline: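 HEK293T CRE-bla; 18 h preincubation; compound pin-transfer; NKH477 0.25 uM final, 3 h, 37 C; LiveBLAzer FRET substrate 2 h RT.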

[17] = target: Beta-2 adrenergic receptor (Homo sapiens) (UniProt P07550); assay: Adrenergic beta2 receptor (ADRB2) small molecule antagonists, cell-based qHTS assay (AID 1963592); further: series mostly up to about 92 µM; nearly all actives have a fitted effect of over 50% in size
Outline: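 Assay format: CHO-ADRB2 cells, 18-20hr seeding at 37C/5% CO2, then compound plus 1nM isoproterenol agonist mix for 0.5hr RT. Homogeneous time-resolved fluorescence cAMP detection after 1hr, expressed as 665/615 nm ratio.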

[18] = target: D(2) dopamine receptor (Homo sapiens) (UniProt P14416); assay: Dopamine D2 receptor (DRD2) small molecule agonists, cell-based qHTS assay (AID 1963594); further: nearly all actives have a fitted effect of over 35% in size
Outline: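 HEK293 cells stably expressing DRD2 were cultured 24 h at 37 C, then given Ro20-1724 (0.1 mM final) and compounds for 10 min at room temperature. NKH477 (200nM) was then added for 30 min. cAMP was read by HTRF.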

[19] = target: D(2) dopamine receptor (Homo sapiens) (UniProt P14416); assay: Dopamine D2 receptor (DRD2) small molecule antagonists, cell-based qHTS assay (AID 1963595; active means well fitted inhibition curve with a large enough effect in the signal ratio in the repeat runs, with a control signal flat; the % refers to the signal ratio)
Outline: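 Readout: HTRF cAMP, cAMP-d2 competing with cellular cAMP for anti-cAMP cryptate, read after 1 h. Cells: DRD2-HEK293. Conditions: 0.1 mM Ro20-1724, 12 nM quinpirole, 200 nM NKH477, 30 min RT.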

[20] = target: Beta-2 adrenergic receptor (Homo sapiens) (UniProt P07550); assay: Adrenergic beta2 receptor (ADRB2) small molecule agonists, cell-based qHTS assay (AID 1963593);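 further: CHO cells stably overexpressing human ADRB2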
Outline: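 CHO cells stably over-expressing ADRB2 were plated overnight at 37C, then dosed with compounds plus a stimulation mix containing 100uM IBMX and 25uM Ro-20-1724 for 0.5hr at room temperature. cAMP was measured by HTRF competition, 1hr.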
On the % scale 0 is the no-effect control and ±100 the full control effect.

KiSS-1 receptor (Homo sapiens), sequence (Q969F8 whole entry, looked up): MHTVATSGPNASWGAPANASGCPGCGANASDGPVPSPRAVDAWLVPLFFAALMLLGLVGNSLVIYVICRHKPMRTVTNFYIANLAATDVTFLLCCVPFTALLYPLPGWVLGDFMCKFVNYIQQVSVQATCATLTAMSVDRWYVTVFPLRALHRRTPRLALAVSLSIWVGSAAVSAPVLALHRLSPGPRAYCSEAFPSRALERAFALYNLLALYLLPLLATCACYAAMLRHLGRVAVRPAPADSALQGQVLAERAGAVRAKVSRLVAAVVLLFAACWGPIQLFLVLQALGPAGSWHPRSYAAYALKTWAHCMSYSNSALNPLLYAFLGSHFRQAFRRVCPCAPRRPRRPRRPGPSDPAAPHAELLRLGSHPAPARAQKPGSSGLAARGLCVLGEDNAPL
Beta-2 adrenergic receptor (Homo sapiens), sequence (P07550 whole entry, looked up): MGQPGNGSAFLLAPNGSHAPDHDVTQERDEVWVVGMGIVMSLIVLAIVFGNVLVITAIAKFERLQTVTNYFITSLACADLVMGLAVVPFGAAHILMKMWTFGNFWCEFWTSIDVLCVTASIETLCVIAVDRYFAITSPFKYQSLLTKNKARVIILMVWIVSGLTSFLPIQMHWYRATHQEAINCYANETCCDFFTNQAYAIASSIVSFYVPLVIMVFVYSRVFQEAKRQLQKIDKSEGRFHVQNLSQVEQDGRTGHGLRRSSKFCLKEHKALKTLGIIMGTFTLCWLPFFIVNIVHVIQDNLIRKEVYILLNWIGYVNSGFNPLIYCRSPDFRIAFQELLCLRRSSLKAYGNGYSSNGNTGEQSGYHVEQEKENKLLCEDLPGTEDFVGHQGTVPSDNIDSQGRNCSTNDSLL
D(2) dopamine receptor (Homo sapiens), sequence (P14416 whole entry, looked up): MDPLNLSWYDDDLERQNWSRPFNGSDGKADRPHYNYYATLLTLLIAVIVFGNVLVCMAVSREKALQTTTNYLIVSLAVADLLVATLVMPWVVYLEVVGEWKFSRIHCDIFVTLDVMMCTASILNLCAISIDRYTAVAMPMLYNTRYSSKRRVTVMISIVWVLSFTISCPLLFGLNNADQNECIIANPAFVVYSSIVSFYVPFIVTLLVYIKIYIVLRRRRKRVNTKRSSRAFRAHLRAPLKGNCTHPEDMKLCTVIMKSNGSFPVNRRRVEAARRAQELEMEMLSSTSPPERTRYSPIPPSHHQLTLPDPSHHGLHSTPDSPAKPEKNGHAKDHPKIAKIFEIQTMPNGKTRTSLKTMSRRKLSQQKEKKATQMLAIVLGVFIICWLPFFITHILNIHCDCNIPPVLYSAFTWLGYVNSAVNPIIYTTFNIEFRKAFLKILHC
Muscarinic acetylcholine receptor M1 (Homo sapiens), sequence (P11229 whole entry, looked up): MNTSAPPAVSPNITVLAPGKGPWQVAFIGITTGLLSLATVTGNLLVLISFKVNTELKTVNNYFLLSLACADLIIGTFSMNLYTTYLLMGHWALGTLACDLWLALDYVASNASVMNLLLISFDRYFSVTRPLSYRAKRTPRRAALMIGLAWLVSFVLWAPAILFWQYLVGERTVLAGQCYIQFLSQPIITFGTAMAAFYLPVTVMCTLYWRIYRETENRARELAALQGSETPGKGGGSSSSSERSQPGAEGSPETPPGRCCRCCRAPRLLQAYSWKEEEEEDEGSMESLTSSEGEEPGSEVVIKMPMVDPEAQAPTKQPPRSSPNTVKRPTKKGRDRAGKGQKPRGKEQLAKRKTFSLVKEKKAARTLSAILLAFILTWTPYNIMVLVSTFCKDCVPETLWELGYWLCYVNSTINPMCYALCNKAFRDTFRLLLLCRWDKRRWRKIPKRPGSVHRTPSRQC
5-hydroxytryptamine receptor 2A (Homo sapiens), sequence (P28223 whole entry, looked up): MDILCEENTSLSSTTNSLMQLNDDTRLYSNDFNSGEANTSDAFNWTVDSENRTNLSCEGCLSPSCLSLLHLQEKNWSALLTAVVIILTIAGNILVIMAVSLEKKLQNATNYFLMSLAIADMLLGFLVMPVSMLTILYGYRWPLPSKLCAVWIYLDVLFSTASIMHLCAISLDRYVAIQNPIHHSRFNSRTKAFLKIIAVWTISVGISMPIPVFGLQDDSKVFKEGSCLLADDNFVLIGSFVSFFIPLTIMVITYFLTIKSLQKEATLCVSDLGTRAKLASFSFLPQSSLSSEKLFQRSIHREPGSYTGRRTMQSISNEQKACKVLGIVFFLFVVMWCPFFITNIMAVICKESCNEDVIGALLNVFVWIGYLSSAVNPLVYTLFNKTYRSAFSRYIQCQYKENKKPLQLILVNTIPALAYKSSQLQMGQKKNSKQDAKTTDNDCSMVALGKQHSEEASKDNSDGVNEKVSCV
Gonadotropin-releasing hormone receptor (Homo sapiens), sequence (P30968 whole entry, looked up): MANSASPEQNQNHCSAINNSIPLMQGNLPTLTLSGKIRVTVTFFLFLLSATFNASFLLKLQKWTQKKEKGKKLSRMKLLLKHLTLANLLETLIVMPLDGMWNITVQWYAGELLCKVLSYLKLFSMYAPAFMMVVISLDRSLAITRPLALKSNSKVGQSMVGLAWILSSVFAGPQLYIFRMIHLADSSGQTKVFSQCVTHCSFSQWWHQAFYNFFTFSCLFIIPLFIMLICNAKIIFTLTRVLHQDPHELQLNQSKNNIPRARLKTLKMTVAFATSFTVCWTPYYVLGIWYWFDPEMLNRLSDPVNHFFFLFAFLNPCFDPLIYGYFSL

Nc1ccc(NCCO)c([N+](=O)[O-])c1
inactive: Potency [1] | Potency [2] | Potency [3] | Potency [4] | Potency [5] | Potency [6] | Potency [7] | Potency [8] | Potency [9] | Potency [10] | Potency [11] | Potency [12] | Potency [13] | Potency [14] | Potency [15] | Potency [16]

CC(=O)Nc1c(I)cc(I)c(C(=O)O)c1I
inactive: Potency [1] | Potency [2] | Potency [3] | Potency [4] | Potency [5] | Potency [6] | Potency [7] | Potency [8] | Potency [9] | Potency [10] | Potency [11] | Potency [12] | Potency [13] | Potency [14] | Potency [15] | Potency [16] | Potency [17] | Potency [18]

CO[C@@H]1[C@@H](O[C@@H]2O[C@H](C)[C@@H](O[C@H]3C[C@@](C)(O)[C@@H](O)[C@H](C)O3)[C@H](N(C)C)[C@H]2O)[C@@H](CC=O)C[C@@H](C)[C@@H](O[C@@H]2CC[C@H](N(C)C)[C@@H](C)O2)/C=C/C=C/C[C@@H](C)OC(=O)C[C@H]1OC(C)=O
inactive: Potency [1] | Potency [2] | Potency [3] | Potency [4] | Potency [5] | Potency [6] | Potency [7] | Potency [8] | Potency [9] | Potency [10] | Potency [11] | Potency [12] | Potency [13] | Potency [14] | Potency [15] | Potency [16] | Potency [17] | Potency [18] | Potency [19]

CC(=O)O[C@@H]1CC2C3CCc4cc(OC(=O)c5ccccc5)ccc4C3CCC2(C)[C@H]1OC(C)=O (some centres undefined)
inactive: Potency [1] | Potency [2] | Potency [3] | Potency [4] | Potency [5] | Potency [6] | Potency [7] | Potency [8] | Potency [9] | Potency [10] | Potency [11] | Potency [12] | Potency [13] | Potency [14] | Potency [15] | Potency [16] | Potency [17] | Potency [20] | Potency [18]

CC(Cl)COP(=O)(OCC(C)Cl)OCC(C)Cl (centres undefined)
inactive: Potency [1] | Potency [2] | Potency [3] | Potency [4] | Potency [5] | Potency [6] | Potency [7] | Potency [8] | Potency [9] | Potency [10] | Potency [11] | Potency [12] | Potency [13] | Potency [14] | Potency [15] | Potency [16] | Potency [17] | Potency [20] | Potency [18]

Nc1nnnn1-c1ccccc1
inactive: Potency [1] | Potency [2] | Potency [3] | Potency [4] | Potency [5] | Potency [6] | Potency [7] | Potency [8] | Potency [9] | Potency [10] | Potency [11] | Potency [12] | Potency [13] | Potency [14] | Potency [15] | Potency [16] | Potency [17] | Potency [20] | Potency [19]

CCC(C)(O)CCC=C(C)C (centres undefined)
inactive: Potency [1] | Potency [2] | Potency [3] | Potency [4] | Potency [5] | Potency [6] | Potency [7] | Potency [8] | Potency [9] | Potency [10] | Potency [12] | Potency [13] | Potency [14] | Potency [15] | Potency [16] | Potency [17] | Potency [20] | Potency [18] | Potency [19]

C=C(C)[C@@H]1CC[C@@H](C)C[C@@H]1O
inactive: Potency [1] | Potency [2] | Potency [3] | Potency [4] | Potency [5] | Potency [6] | Potency [7] | Potency [8] | Potency [9] | Potency [11] | Potency [12] | Potency [13] | Potency [14] | Potency [15] | Potency [16] | Potency [17] | Potency [20] | Potency [18] | Potency [19]

CC(C)(C)C(=O)C1C(=O)c2ccccc2C1=O
inactive: Potency [1] | Potency [2] | Potency [3] | Potency [4] | Potency [5] | Potency [6] | Potency [7] | Potency [8] | Potency [9] | Potency [10] | Potency [11] | Potency [12] | Potency [13] | Potency [14] | Potency [15] | Potency [17] | Potency [18] | Potency [19]

COC(=O)c1ccc2cc(C(=O)OC)ccc2c1
inactive: activity change, negative = cytotoxicity [1] 1.05% [at 19 µM] | activity, positive = activation [2] 20.6% [at 19 µM] | activity change [3] 0.0273% [at 11.8 µM, hits give high values] | activation [4] 2.25% [at 15.8 µM] | activation [5] 0.0113% [at 11.8 µM] | activation [6] -11.1% [at 13.5 µM] | activation [7] -1.04% [at 13.6 µM] | activity change, negative = cytotoxicity [8] -6.68% [at 13.5 µM] | activity change, negative = cytotoxicity [9] 11% [at 13.5 µM] | activation [10] -2.37% [at 13.5 µM] | activity, negative = inhibition [11] 2.21% [at 12.7 µM] | activation [12] -0.775% [at 15.9 µM] | activation [14] 0.0556% [at 15.8 µM] | activation [15] -2.52% [at 19 µM] | activity change, negative = inhibition [16] -4.98% [at 18.9 µM] | activity change, negative = inhibition [17] -9.16% [at 19 µM] | activation [20] 21.2% [at 19 µM] | activation [18] -0.16% [at 19 µM] | activity change, negative = inhibition [19] -2.05% [at 18.9 µM]

COC(=O)c1ccccc1C(=O)O
inactive: Potency [1] | Potency [2] | Potency [3] | Potency [4] | Potency [5] | Potency [6] | Potency [7] | Potency [8] | Potency [9] | Potency [10] | Potency [12] | Potency [13] | Potency [14] | Potency [15] | Potency [16] | Potency [17] | Potency [20] | Potency [18] | Potency [19]
